Laboratory results from PubChem BioAssay AID1362 (SRMLSC, 2008).
Out of some 190,000 compounds screened, about 4,000 (2.1%) were called active. Rule as the data show it: active = inhibition above about 58%; inactive = the rest, inconclusive results apart; tested in S. cerevisiae. The list comes from a sample in which actives are over-represented; it also holds similar structures and randomly drawn compounds.

Experiment: growth inhibition of WT strain, primary screen, mitochondrial fusion inhibitor project, WT and mutant strains, chemical genetic (AID 1362)
Details: mitochondrial fusion phenotypic screen, at 10 µM
[1] = WT strain, growth inhibition, stronger effect = higher value

Compound | inhibition [1] | inhibition (mutant strain inhibition) [%]
CCCc1noc2c1/C(=N\O)CCC2 | -2.57% (inactive) | -4.14
CCC(C)(C)n1nnnc1C(c1cccs1)N1CCN(Cc2ccccc2)CC1 (centres undefined) | 10.3% (inactive) | 21.9
COCCNc1nc(-n2nc(C)cc2C)nc2sc3c(c12)CCCC3 | 18.8% (inactive) | 0
CSc1cc(C)[nH]c(=O)n1 | -8.71% (inactive) | -7.11
COc1cc(CNC2CCCCC2)c(Br)cc1OC1CCCC1 | 18.3% (inactive) | 20.6
O=C(Nc1ccc2cn[nH]c2c1)c1ccc(S(=O)(=O)N2CCOCC2)cc1 | 2.7% (inactive) | 11.1
CC(=O)NC(NC(=S)Nc1c(C)n(C)n(-c2ccccc2)c1=O)C(Cl)(Cl)Cl (centres undefined) | 15.8% (inactive) | 0.58
Cc1[nH]n(-c2cccc(Cl)c2)c(=O)c1/C=N/n1c(C)nc2ccccc2c1=O | -0.49% (inactive) | -9.97
O=C(NCC1COc2ccccc2O1)C1(c2ccccc2)CCCC1 (centres undefined) | 13.2% (inactive) | 3.88
Cc1ccccc1OCC(O)CN1CCN(c2ccccn2)CC1 (centres undefined) | 5.12% (inactive) | 6.35
Cc1ccc(CNC(=O)c2cccnc2Cl)cc1 | -14.3% (inactive) | -25.1
NC1=NC2(CCCCC2)N(c2ccc(F)cc2F)C(N)=N1 | -0.71% (inactive) | -2.91
CC(Nc1nc(N2CCOCC2)nc2ccccc12)c1ccccc1 (centres undefined) | 7.41% (inactive) | -4.07
COc1ccc(N2CCN(Cc3ccc(Br)s3)CC2)cc1 | 20.2% (inactive) | 14.9
Cc1ccc(-c2csc(NC(=O)c3cnccn3)n2)cc1C | -10.3% (inactive) | 14.6
O=C1c2ccccc2NC(c2ccccn2)N1NS(=O)(=O)c1ccccc1 (centres undefined) | -4.85% (inactive) | -14.2
CC(C)Oc1ccc(CCc2nnc(SCC(=O)O)n2-c2ccccc2)cc1 | -10.3% (inactive) | 10.7
O=S1(=O)CC/C(=N\Nc2ccc(F)cc2)c2ccsc21 | 26.2% (inactive) | 34.7
O=C(NCc1ccccc1Cl)C1CCCO1 (centres undefined) | -11.3% (inactive) | 7.12
O=C(COc1ccc(-c2ccccc2)cc1)NN=C1CCCC1 | 2.21% (inactive) | -3.38
CCSC1=NCCN1C(=O)c1ccc(S(=O)(=O)N(CC)CC)cc1 | 1.64% (inactive) | -5.04
Cc1ccc(NC(=O)CN(C)Cc2ccc(F)cc2)c([N+](=O)[O-])c1 | 22% (inactive) | 0.15

Compound | inhibition [1] | inhibition (mutant strain inhibition) [%]
COCCn1c(Cc2cccn2C)nnc1SCC(=O)Nc1nccs1 | 1.47% (inactive) | 4.94
Cc1onc(-c2ccccc2)c1C(=O)NNC(=S)NC(=O)c1ccc(F)cc1 | 14.1% (inactive) | -24.2
CCn1c(=S)[nH]c2sc3c(c2c1=O)CCCCC3 | 44.5% (inactive) | 47.1
C=CCn1c(-c2ccc3[nH]c(C)c(C)c3c2)n[nH]c1=S | 9.01% (inactive) | 0.81
O=C(CN1CCN(S(=O)(=O)c2ccc(Cl)s2)CC1)NCc1ccc(Cl)cc1 | 61.7% (active) | -2.81
CN(NC(=O)C1CC(=O)N(c2ccccc2)C1)C1=NS(=O)(=O)c2ccccc21 (centres undefined) | -6.62% (inactive) | 8.77
Cc1ccc(Cl)c(NC(=O)CN2CCN(C=O)CC2)c1 | -7.62% (inactive) | 12.5
COc1ccccc1NC(=O)C1=C(C)Nc2nnnn2C1c1cccc(Br)c1 (centres undefined) | -12.6% (inactive) | -7.01
CCN(CC)C(=O)Cn1cc(S(=O)(=O)CC(=O)NCc2ccc3c(c2)OCO3)c2ccccc21 | -10.5% (inactive) | 4.73
Cc1cccc(NC(=S)N2CCCC(c3nc4ccccc4[nH]3)C2)c1 (centres undefined) | -10.4% (inactive) | 0.82
CC1(c2cccc([N+](=O)[O-])c2)CC(C)(C)N(C(=O)c2ccccc2)c2ccccc21 (centres undefined) | 75.8% (active) | 33.1
c1ccc(-c2cn3c(n2)CCc2ccc4cccnc4c2-3)cc1 | 67.5% (active) | 4.75
CC1CC(C)(C)NC(=S)N1CCC(=O)N1CCN(Cc2ccccc2)CC1 (centres undefined) | -6.52% (inactive) | -4.03
Cc1nn(-c2ccccn2)c2c1C(c1ccncc1)C1=C(CC(C)(C)CC1=O)N2 (centres undefined) | -4.23% (inactive) | -14.9
CCCn1nc(C(=O)N2CCCc3ccccc32)c2ccccc2c1=O | 9.04% (inactive) | 8.88
CC1CCN(C(=S)c2cccc(O)c2)CC1 | -7.57% (inactive) | 21.7
S=C(NN=C1CCN(Cc2ccccc2)CC1)NC1CCCCC1 | 38.9% (inactive) | 25
CCc1ccccc1NC(=S)N(CCN1CCCCCC1)Cc1ccco1 | -9.37% (inactive) | 22.4
CCCC1CCC(=NNC(=S)NCCc2ccccc2)CC1 (centres undefined) | 66.8% (active) | 40.1
NS(=O)(=O)c1ccc(N2C(=O)C3C4CC(C(Br)C4Br)C3C2=O)cc1 (centres undefined) | -2.55% (inactive) | -12.2
COc1ccc(-c2nn(-c3ccccc3)cc2/C=N/Nc2ccccn2)cc1OC | 60.2% (active) | 31.9
Cc1ccccc1C(=O)OC1OC(=O)C(Cl)=C1Nc1ccccc1 (centres undefined) | 31% (inactive) | 3.24

Compound | inhibition [1] | inhibition (mutant strain inhibition) [%]
O=C(Nc1ccc2ccccc2c1)/C(=C/c1cccc(Br)c1)NC(=O)c1ccco1 | 17.2% (inactive) | 10.9
CCOc1ccc(NC(=O)CCC(=O)N/N=C/c2ccc([N+](=O)[O-])s2)cc1 | 60.3% (active) | 17.2
Cc1nnc(SC(C(=O)Nc2cc(Cl)cc(Cl)c2)c2ccccc2)[nH]c1=O (centres undefined) | 1.45% (inactive) | 9.8
Oc1c(CN2CCN(c3ccc(F)cc3)CC2)cc(Cl)c2cccnc12 | -1.47% (inactive) | -25
O=C(O)c1cccc(NC(=S)N/N=C/c2c[nH]c3ccccc23)c1 | -10.2% (inactive) | 4.36
Clc1ccc(C2=CSC3=Nc4cccc5cccc(c45)N23)cc1 | 61% (active) | 25.3
Clc1ccc(Nc2nc(-c3cccs3)cs2)nc1 | 78.8% (active) | 68.5
Cc1cc(C(C)(C)C)cc(S(=O)(=O)Nc2ccc(C(=O)O)cc2)c1C | -13% (inactive) | 10.3
COc1ccc(-c2onc(C)c2-c2ccc3c(c2)OCCO3)c(O)c1 | 21.9% (inactive) | -8.53
Cc1cc(C)cc(OCC(=O)Nc2ccc(S(=O)(=O)Nc3ccccn3)cc2)c1 | -6.39% (inactive) | -7.44
CCCNC(=O)Nc1ccccc1C(=O)Nc1ccc(OC)cc1 | -0.69% (inactive) | -0.17
CO/N=C/c1ccc(N2CCN(C(=O)c3cccc(Cl)c3)CC2)c([N+](=O)[O-])c1 | 36.5% (inactive) | 22.2
Clc1ccc(CSc2nnc(/C=C/c3ccccc3)o2)c(Cl)c1 | 38% (inactive) | 26.7
O=C(OCC(=O)c1cccs1)C1=COCCO1 | 9.96% (inactive) | 20.9
CCC(=O)c1ccc(N2CCN(C(=O)c3cc([N+](=O)[O-])ccc3F)CC2)c(F)c1 | 10.4% (inactive) | 5.39
C=CCc1cccc2cc(C(=O)NC3CCCC3)c(=O)oc12 | 3.26% (inactive) | 9.03
NS(=O)(=O)c1ccc(NC(=S)NC(=O)c2cccc(Br)c2)cc1 | 11% (inactive) | 20.3
CC(C)Oc1ccc(CCc2n[nH]c(=S)n2Cc2ccccc2)cc1 | 13.3% (inactive) | 0.86
O=C(Oc1cccc(O)c1)C1CCCCC1 | -7.96% (inactive) | 7.95
CCCn1c(=S)[nH]c2ccc(C(F)(F)F)cc21 | 2.77% (inactive) | 12.1
Oc1cccc(C2c3[nH]c4ccccc4c3CCN2Cc2cnn(-c3ccccc3)c2)c1 (centres undefined) | 59.9% (active) | -4
NC(=O)COC(=O)c1cc(S(=O)(=O)N2CCN(c3ccccc3)CC2)ccc1Cl | -11% (inactive) | 6.11

Compound | inhibition [1] | inhibition (mutant strain inhibition) [%]
COn1c(-c2ccc(Cl)cc2Cl)nc2ncccc21 | 6.69% (inactive) | 2.12
COc1ccc(Cn2c(-c3ccc(Cl)cc3)c[n+]3ccccc23)cc1 | 65.1% (active) | 49.9
O=C(N/N=C/c1ccc([N+](=O)[O-])cc1)c1c[nH]c2ccccc12 | -8.33% (inactive) | 14.7
CCOC(=O)c1cccc(NC(=O)CCOc2ccccc2)c1 | 3.69% (inactive) | 2.18
Cc1noc(COc2ccccc2OCc2onc(C)c2Cl)c1Cl | 64% (active) | 31.8
C=CCn1c(N)c(C(=O)OCC(C)C)c2nc3ccccc3nc21 | 66.3% (active) | -15.2
COc1cc(OC)cc(-c2nnc(N(C)C(=O)c3ccncc3)s2)c1 | -11% (inactive) | -7.45
COc1ccc2c(c1)CCc1c(C(=O)N3CCc4ccccc4C3)noc1-2 | 73.9% (active) | 68
CCOc1cccc(OCCCOc2cccc3cccnc23)c1 | 60.8% (active) | 26
Cc1ccc(CNC(=O)CN2CCN(Cc3ccc(Cl)cc3)C2=O)cc1 | 4.82% (inactive) | -0.06
Nc1cc(C(F)(F)F)ccc1N1CCOCC1 | -6.55% (inactive) | -2.84
CN(C)S(=O)(=O)c1cccc(C(=O)Nc2cccnc2)c1 | -9.84% (inactive) | 2.94
Cc1nn(-c2ccccc2)c2sc(C(=O)N(Cc3ccco3)C(C)C(=O)NC(C)(C)C)cc12 (centres undefined) | 68.7% (active) | 1.44
Cc1ccc2nc(NCCCNC(=O)c3cnccn3)c(C#N)cc2c1 | 90.6% (active) | -2.29
COc1ccccc1CNC(=O)CNC(=O)c1cn(-c2ccccc2OC)c(=O)c2ccccc12 | -8.54% (inactive) | 3.48
Cc1ccccc1NCC(=O)N/N=C\c1ccc([N+](=O)[O-])s1 | 66.5% (active) | 43.8
CN(C)S(=O)(=O)c1cccc(NC(=O)COC(=O)/C=C/c2cccs2)c1 | 0.4% (inactive) | -0.76
O=C(c1ccc(C(F)(F)F)cc1)C1CCCN(C(=O)c2csnn2)C1 (centres undefined) | 7.52% (inactive) | 10.7
COc1ccccc1CSc1ncc(-c2ccc([N+](=O)[O-])cc2)[nH]1 | 63.4% (active) | 30.7
Clc1ccccc1SCc1nc2ccccc2[nH]1 | 39.4% (inactive) | 35.4
O=C(CSc1nnc(Nc2ccccc2)s1)Nc1cccnc1Cl | -3.41% (inactive) | -15.4
